# Rows were chosen to be rich in hits. Some 6.6% of all compounds tested hit in one or more screens of this group.
# HT1080 IDH1KD tx: kills HT-1080 cells with IDH1 knockdown; Potency, µM (doses to about 46.1 µM), without a hit: at the top dose activity, negative = toxicity, hits mostly cytotoxic; HT-1080 IDH1 knockdown viability, ATP luminescence, 48 h; 2% of 360,000 active;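 note: 0% = DMSO wells and -100% = cell-free medium wells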
#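 IDH1KD HT-1080 cells, 750/well, RPMI + 5% FBS; compound pinned after 2 h settling; 48 h, 37 °C; CellTiter-Glo luminescence; % activity normalised to DMSO and no-cell wells; curves fitted, classed by r2 and efficacy.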
# KB-V1 cytotox: kills drug-selected multidrug resistant KB-V1 cells. 3.4% of 400,000 active. KB-V1 MDR cells viability, CellTiter-Glo, 72 h. Potency, µM (highest dose often 46.1 µM), hits mostly cytotoxic; note: % is set by controls: 0 for no effect and ±100 for the full control effect; nearly all actives have a fitted effect of over 60% in size
#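 Drug-selected KB-V1 cells, grown in DMEM lacking phenol red with 10% FBS, receive compound titrations; after three days at 37 degrees C, surviving cell ATP is quantified by CellTiter-Glo luminescence and responses normalized and curve-fitted.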
# TGFb SMAD3 inh: TGF-b pathway inhibition. HepG2 CAGA-GFP TGF-b/SMAD3 reporter, GFP fluorescence, 18 h; TGF-beta stimulated, 500 pg/mL final. Potency, µM (titrated, usually from 46.1 µM), without a hit: at the highest dose activity, negative = inhibition, hits mostly inhibitors. 1.2% of 410,000 active. AID 588855; note: % is set by controls: 0 for no effect and ±100 for the full control effect; nearly all actives have a fitted effect of over 65% in size
#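 GFP signal (ex488/em500-530) from TGF-beta-stimulated HEPG2 CAGA-GFP cells, 500 pg/mL final, 18 h at 37 degrees C in DMEM plus 1% FBS, normalized to unstimulated and DMSO-stimulated controls.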
# HepG2 tox: HepG2 cytotoxicity, counter-screen for TGF-b inhibitors | HepG2 CAGA-GFP viability, ATP luminescence, 18 h | Potency, µM (top dose mostly 46.1 µM), for inactives: top-dose activity change, negative = cytotoxicity, actives largely listed as cytotoxic | 0.76% of 410,000 active | AID 588856
#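 HepG2 CAGA-GFP cells (1000/well, DMEM with 1% FBS) received compound, then TGF-beta at 500 pg/mL final, and were incubated 18 hours at 37 degrees C. Viability was read by CellTiter-Glo luminescence. Media-only wells were set as complete cell-killing and DMSO as no toxicity.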
# HT1080NT lethal: kills 2HG-producing HT-1080-NT fibrosarcoma cells | HT-1080-NT fibrosarcoma viability, CellTiter-Glo ATP luminescence, 48 h | Potency, µM (highest dose often 46.1 µM), for the others: top-dose activity, negative = less viability, actives largely listed as cytotoxic | 1.6% of 360,000 active | AID 686970;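 note: NT is the 2HG producing partner of a matched IDH1 knockdown line; 0% = DMSO-treated cells and -100% = media-only wells without cells; nearly all actives have a fitted effect of over 55% in size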
#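 HT-1080-NT; 750 cells/well; 5% FBS RPMI; 48 h compound, 37 degrees C; CellTiter-Glo luminescence; curve fitting and curve-class assignment.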
# KB-3-1 cytotox: KB-3-1 parental cell cytotoxicity | KB-3-1 viability, CellTiter-Glo ATP luminescence, 72 h | Potency, µM (top dose mostly 46.1 µM), actives largely listed as cytotoxic | 1.4% of 400,000 active | AID 1347075; note: % is set by controls: 0 for no effect and ±100 for the full control effect; nearly all actives have a fitted effect of over 60% in size
#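 Multi-concentration cytotoxicity screen in KB-3-1 cells grown in DMEM lacking phenol red with 10% FBS. After 72 h at 37 °C with compound, ATP-dependent luminescence was recorded.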
# An asterisk follows results filed as active; i = inactive; ? = inconclusive; / = no result shown. Calls come from the whole dose curve; as a rule, active = well fitted curve in the direction sought with a large enough effect; inconclusive = small, poorly fitted or top-dose-only effect, or another doubt; inactive = no such curve, though single readings can be large; an effect the other way counts as inactive or inconclusive. Potency is the fitted concentration of half-maximal effect.
SMILES,HT1080 IDH1KD tx,KB-V1 cytotox,TGFb SMAD3 inh,HepG2 tox,HT1080NT lethal,KB-3-1 cytotox
O=C(c1c(F)cccc1F)N(Cc1ccccn1)C1CC1,15%,i,13µM*,0%,-4%,i
COc1cccc(C(=O)Oc2c(CN3CCOCC3)cc(Cl)c3cccnc23)c1,12µM*,7.3µM*,?,-55%,?,?
O=C(CSc1ccc2ccccc2c1)NC1CCCc2ccccc21 (stereo not given),16%,15µM*,?,-42%,6%,i
Cc1cc(C)c(C#N)c(N2CCN(Cc3ccc4c(c3)OCO4)CC2)n1,0%,?,3%,-24%,-1%,i
Cc1ccc(NC(=O)c2c(C)oc3ccc(O)c(CN4CCCCCC4)c23)cc1,/,/,?,-30%,/,/
Cc1ccc2cc(F)c(F)c(F)c2n1,8%,i,3%,0%,?,i
CS(=O)(=O)N(Cc1ccc(C(=O)NCCSc2ccccn2)cc1)c1ccccc1,-9%,5.8µM*,-4%,-26%,-22%,i
CCNC(=O)c1cnc2sc(N3CCCCCC3)nn2c1=O,/,/,3%,14%,/,/
Cn1cc(S(=O)(=O)N2CCCCCC2)cc1C(=O)N1CCN(c2cccc(Cl)c2)CC1,/,i,?,-17%,/,i
O[C@@H]1CN(CC2CCCCC2)[C@@H](c2ccccc2)C[C@H]1n1cc(C2CC2)nn1,4%,?,-1%,-5%,6%,21µM*
Oc1c(Br)cc(Br)cc1/C=N/c1nc2c(s1)CCCC2,?,i,-10%,2%,?,?
CC(C)(C)c1cc(C(=O)Nc2cccc3ccccc23)ccn1,-6%,i,1%,-18%,-1%,i
CSc1ccccc1NC(=O)CCS(=O)(=O)c1nc(-c2ccc3c(c2)OCO3)cc(C(F)(F)F)n1,/,/,16µM*,-83%,/,/
C/C(=N\NC(=O)C1CC1c1ccccc1)c1cccc([N+](=O)[O-])c1 (stereo not given),-14%,i,11µM*,-60%,-25%,i
CC(Sc1nc(NCc2ccccc2)nc(N(C)C)n1)C(=O)Nc1ccccc1 (stereo not given),?,i,?,-17%,?,i
COc1nc(Nc2ccc(OC)c(Cl)c2)nc(OC)n1,0%,18µM*,2%,-3%,0%,?
Cc1noc(C)c1COc1ccc(C(=O)NNC(=O)c2ccccc2F)cc1,6.5µM*,i,3%,-6%,?,?
Oc1c(Br)cc(Br)cc1-c1nc2ccccc2s1,/,i,7%,-9%,/,i
CCn1c(C)c(C2=CCN(S(=O)(=O)c3ccc(C)cc3)CC2)c2ccccc21,15%,16µM*,0%,-9%,6%,?
COc1ccc(-c2ccnc3nc(Sc4ncc(C(F)(F)F)cc4Cl)nn23)cc1,?,15µM*,?,-8%,?,i
CCCCCCCCCCCCCCCC[n+]1ccc(C)cc1,/,?,?,-89%,/,1.6µM*
Cc1ccc2nc(-c3cc(-c4ccccc4)no3)cn2c1,0%,i,-7%,-14%,0%,i
COc1ccc(Cl)cc1-c1cc(C(=O)NCc2cc(C(F)(F)F)cc(C(F)(F)F)c2)[nH]n1,?,i,-23%,-46%,21µM*,i
O=C(O)Cn1nc2c3c(cccc3c1=O)-c1ccccc1-2,-1%,i,-12%,-1%,-2%,i
Cc1nc2ccccc2c(N)c1C(=O)/C=C/c1ccccc1,12µM*,i,?,-63%,?,i
SMILES,HT1080 IDH1KD tx,KB-V1 cytotox,TGFb SMAD3 inh,HepG2 tox,HT1080NT lethal,KB-3-1 cytotox
COc1ccccc1N1CCN(CCCNC(=O)c2cnn(-c3ccc(C)c(C)c3)c2C2CCN(C(=O)OC(C)(C)C)CC2)CC1,/,i,?,-104%,/,i
Cc1ccc2nc(-c3ccc(N=Nc4cc(S(=O)(=O)O)c5ccccc5c4O)cc3)sc2c1S(=O)(=O)O,/,i,-13%,3%,/,i
CCSc1nnc(NC(=O)C2CCN(C(=O)c3ccco3)CC2)s1,/,i,-1%,-1%,/,i
CSCC[C@H](NC(=O)OC(C)(C)C)c1nnc(SCc2ccccc2)o1,-6%,9.2µM*,35%,-13%,-9%,?
CCCCOC(=O)c1ccc(NC(=O)CSc2nc3c(c(=O)[nH]2)CCC3)cc1,/,i,-3%,-2%,/,i
CNC(=S)N/N=C/c1ccc(-c2cc([N+](=O)[O-])ccc2Cl)o1,-19%,i,-15%,-8%,-14%,7.3µM*
O=C(Nc1cccc(-c2cn3ccccc3n2)c1)C1CC1,11%,18µM*,-13%,-11%,-3%,?
COC(=O)C1C=CC(OC2OC(COC(C)=O)C(OC(C)=O)C(OC(C)=O)C2OC(C)=O)n2c(=O)n(-c3ccccc3)c(=O)n21 (stereo not given),5.8µM*,5.2µM*,?,-86%,?,?
Cc1nc2nc(-c3ccccc3)cn2nc1C,-12%,21µM*,1%,-46%,-17%,i
CCCN(C(=O)c1noc2c1COc1ccc(C)cc1-2)c1ccc(Cl)c(Cl)c1,/,i,-6%,-36%,/,i
Nc1o[nH]c(=O)c1C1CCCCC1,0%,i,1%,-11%,-10%,i
CCOC(=O)c1ccc(N2CCN(c3cc(C)ccc3C)CC2)c(NC(=O)Nc2ccc(Cl)cc2)c1,/,/,-5%,-4%,/,/
CCCCCOC(=O)C1=C(C)Nc2nnnn2C1c1ccccc1Cl (stereo not given),21µM*,21µM*,?,-109%,13µM*,i
c1ccc(CSc2ccc3nnc(-c4cccnc4)n3n2)cc1,1%,18µM*,10%,-25%,0%,i
CCC(CC)C(=O)Nc1ccc2nc(SCC(=O)N3CCc4ccccc43)sc2c1,/,i,5%,-9%,/,i
O=C(C#Cc1ccccc1)Nc1ccc(F)cc1,18µM*,i,?,29%,16µM*,?
COc1ccc(C(=O)Nc2ccc3nc(SCC(=O)N(C)c4ccccc4)sc3c2)cc1,/,?,?,-9%,/,i
CC1(c2ccccc2)NC(=S)N2C1NC(=S)N2c1ccccc1 (stereo not given),-14%,i,0%,-47%,-9%,i
CC(=O)C1=C(c2ccc(Cl)c(Cl)c2)N(C(C)=O)n2c(C)nnc2S1,/,i,?,7.9µM*,/,?
